Where two headings read alike, the source gives them in different places.
Legend:
[1] = system: RPS6KA4; conditions: read-out: apparent Kd, n = 1
[2] = system: TNIK; conditions: read-out: apparent Kd, n = 1
[3] = compound concentrations:100 nM and 1000 nM (sheet 'Lestaurtinib' of Supplementary Table 1),run:Lestaurtinib_02624_R1,Plate:MR020
[4] = compound concentrations:100 nM and 1000 nM (sheet 'Lestaurtinib' of Supplementary Table 1),run:Lestaurtinib_02624_R2,Plate:MR020
[5] = compound concentrations:100 nM and 1000 nM (sheet 'Lestaurtinib' of Supplementary Table 1),run:Lestaurtinib_02724_R3,Plate:MR021
[6] = compound concentrations:100 nM and 1000 nM (sheet 'Lestaurtinib' of Supplementary Table 1),run:Lestaurtinib_02741_R1,Plate:MR023
[7] = compound concentrations:100 nM and 1000 nM (sheet 'Lestaurtinib' of Supplementary Table 1),run:Lestaurtinib_02741_R2,Plate:MR023
[8] = compound concentrations:100 nM and 1000 nM (sheet 'Lestaurtinib' of Supplementary Table 1),run:Lestaurtinib_02741_R3,Plate:MR023
[9] = compound concentrations:100 nM and 1000 nM (sheet 'Lestaurtinib' of Supplementary Table 1),run:Lestaurtinib_02752_R1,Plate:MR025
[10] = compound concentrations:100 nM and 1000 nM (sheet 'Lestaurtinib' of Supplementary Table 1),run:Lestaurtinib_02765_R2,Plate:MR026
[11] = compound concentrations:100 nM and 1000 nM (sheet 'Lestaurtinib' of Supplementary Table 1),run:Lestaurtinib_02766_R2,Plate:MR027
[12] = compound concentrations:100 nM and 1000 nM (sheet 'Lestaurtinib' of Supplementary Table 1),run:Lestaurtinib_02766_R3,Plate:MR027
[13] = compound concentrations:100 nM and 1000 nM (sheet 'Lestaurtinib' of Supplementary Table 1),run:Lestaurtinib_02768_R1,Plate:MR028
[14] = compound concentrations:100 nM and 1000 nM (sheet 'Lestaurtinib' of Supplementary Table 1),run:Lestaurtinib_02768_R3,Plate:MR028

Lestaurtinib
potency estimated from few doses ([1]; compound concentrations:100 nM and 1000 nM (sheet 'Lestaurtinib' of Supplementary Table 1),run:Lestaurtinib_02606_R2,Plate:MR019): 1310 nM | potency estimated from few doses ([1]; compound concentrations:100 nM and 1000 nM (sheet 'Lestaurtinib' of Supplementary Table 1),run:Lestaurtinib_02606_R3,Plate:MR019): 1340 nM | potency estimated from few doses [1, 3]: 1570 nM | potency estimated from few doses [1, 4]: 952 nM | potency estimated from few doses ([1]; compound concentrations:100 nM and 1000 nM (sheet 'Lestaurtinib' of Supplementary Table 1),run:Lestaurtinib_02724_R1,Plate:MR021): 1570 nM | potency estimated from few doses ([1]; compound concentrations:100 nM and 1000 nM (sheet 'Lestaurtinib' of Supplementary Table 1),run:Lestaurtinib_02724_R2,Plate:MR021): 1150 nM | potency estimated from few doses [1, 5]: 731 nM | potency estimated from few doses [1, 6]: 865 nM | potency estimated from few doses [1, 7]: 999 nM | potency estimated from few doses [1, 8]: 1130 nM | potency estimated from few doses ([1]; compound concentrations:100 nM and 1000 nM (sheet 'Lestaurtinib' of Supplementary Table 1),run:Lestaurtinib_02748_R1,Plate:MR024): 769 nM | potency estimated from few doses ([1]; compound concentrations:100 nM and 1000 nM (sheet 'Lestaurtinib' of Supplementary Table 1),run:Lestaurtinib_02748_R3,Plate:MR024): 638 nM | potency estimated from few doses [1, 9]: 1210 nM | potency estimated from few doses ([1]; compound concentrations:100 nM and 1000 nM (sheet 'Lestaurtinib' of Supplementary Table 1),run:Lestaurtinib_02765_R1,Plate:MR026): 1510 nM | potency estimated from few doses [1, 10]: 1150 nM | potency estimated from few doses ([1]; compound concentrations:100 nM and 1000 nM (sheet 'Lestaurtinib' of Supplementary Table 1),run:Lestaurtinib_02766_R1,Plate:MR027): 911 nM | potency estimated from few doses [1, 11]: 974 nM | potency estimated from few doses [1, 12]: 783 nM | potency estimated from few doses [1, 13]: 814 nM | potency estimated from few doses ([1]; compound concentrations:100 nM and 1000 nM (sheet 'Lestaurtinib' of Supplementary Table 1),run:Lestaurtinib_02768_R2,Plate:MR028): 841 nM | potency estimated from few doses [1, 14]: 954 nM | potency estimated from few doses ([1]; compound concentrations:100 nM and 1000 nM (sheet 'Lestaurtinib' of Supplementary Table 1),run:Lestaurtinib_02795_R2,Plate:MR022): 1420 nM | potency estimated from few doses ([1]; compound concentrations:100 nM and 1000 nM (sheet 'Lestaurtinib' of Supplementary Table 1),run:Lestaurtinib_02802_R2,Plate:MR029): 865 nM | potency estimated from few doses ([1]; compound concentrations:100 nM and 1000 nM (sheet 'Lestaurtinib' of Supplementary Table 1),run:Lestaurtinib_02802_R3,Plate:MR029): 770 nM | potency estimated from few doses ([1]; compound concentrations:100 nM and 1000 nM (sheet 'Lestaurtinib' of Supplementary Table 1),run:Lestaurtinib_02896_R1,Plate:MR030): 748 nM | potency estimated from few doses ([1]; compound concentrations:100 nM and 1000 nM (sheet 'Lestaurtinib' of Supplementary Table 1),run:Lestaurtinib_02896_R2,Plate:MR030): 1150 nM | potency estimated from few doses ([1]; compound concentrations:100 nM and 1000 nM (sheet 'Lestaurtinib' of Supplementary Table 1),run:Lestaurtinib_03172_R1,Plate:MR031): 1350 nM | potency estimated from few doses ([1]; compound concentrations:100 nM and 1000 nM (sheet 'Lestaurtinib' of Supplementary Table 1),run:Lestaurtinib_03172_R2,Plate:MR031): 771 nM | potency estimated from few doses ([1]; compound concentrations:100 nM and 1000 nM (sheet 'Lestaurtinib' of Supplementary Table 1),run:Lestaurtinib_03252_R2,Plate:MR032): 1300 nM | potency estimated from few doses ([1]; compound concentrations:100 nM and 1000 nM (sheet 'Lestaurtinib' of Supplementary Table 1),run:Lestaurtinib_03260_R3,Plate:MR033): 1400 nM | potency estimated from few doses ([2]; compound concentrations:100 nM and 1000 nM (sheet 'Lestaurtinib' of Supplementary Table 1),run:Lestaurtinib_02339_R2,Plate:MR001): 798 nM | potency estimated from few doses ([2]; compound concentrations:100 nM and 1000 nM (sheet 'Lestaurtinib' of Supplementary Table 1),run:Lestaurtinib_02364_R2,Plate:MR002): 206 nM | potency estimated from few doses ([2]; compound concentrations:100 nM and 1000 nM (sheet 'Lestaurtinib' of Supplementary Table 1),run:Lestaurtinib_02367_R1,Plate:MR003): 1130 nM | potency estimated from few doses ([2]; compound concentrations:100 nM and 1000 nM (sheet 'Lestaurtinib' of Supplementary Table 1),run:Lestaurtinib_02367_R2,Plate:MR003): 460 nM | potency estimated from few doses ([2]; compound concentrations:100 nM and 1000 nM (sheet 'Lestaurtinib' of Supplementary Table 1),run:Lestaurtinib_02367_R3,Plate:MR003): 1930 nM | potency estimated from few doses ([2]; compound concentrations:100 nM and 1000 nM (sheet 'Lestaurtinib' of Supplementary Table 1),run:Lestaurtinib_02407_R1,Plate:MR005): 160 nM | potency estimated from few doses ([2]; compound concentrations:100 nM and 1000 nM (sheet 'Lestaurtinib' of Supplementary Table 1),run:Lestaurtinib_02407_R2,Plate:MR005): 772 nM | potency estimated from few doses ([2]; compound concentrations:100 nM and 1000 nM (sheet 'Lestaurtinib' of Supplementary Table 1),run:Lestaurtinib_02407_R3,Plate:MR005): 136 nM | potency estimated from few doses ([2]; compound concentrations:100 nM and 1000 nM (sheet 'Lestaurtinib' of Supplementary Table 1),run:Lestaurtinib_02422_R1,Plate:MR006): 1750 nM | potency estimated from few doses ([2]; compound concentrations:100 nM and 1000 nM (sheet 'Lestaurtinib' of Supplementary Table 1),run:Lestaurtinib_02437_R1,Plate:MR007): 1310 nM | potency estimated from few doses ([2]; compound concentrations:100 nM and 1000 nM (sheet 'Lestaurtinib' of Supplementary Table 1),run:Lestaurtinib_02443_R2,Plate:MR009): 687 nM | potency estimated from few doses ([2]; compound concentrations:100 nM and 1000 nM (sheet 'Lestaurtinib' of Supplementary Table 1),run:Lestaurtinib_02473_R1,Plate:MR010): 165 nM | potency estimated from few doses ([2]; compound concentrations:100 nM and 1000 nM (sheet 'Lestaurtinib' of Supplementary Table 1),run:Lestaurtinib_02482_R1,Plate:MR011): 994 nM | potency estimated from few doses ([2]; compound concentrations:100 nM and 1000 nM (sheet 'Lestaurtinib' of Supplementary Table 1),run:Lestaurtinib_02487_R2,Plate:MR012): 159 nM | potency estimated from few doses ([2]; compound concentrations:100 nM and 1000 nM (sheet 'Lestaurtinib' of Supplementary Table 1),run:Lestaurtinib_02487_R3,Plate:MR012): 481 nM | potency estimated from few doses ([2]; compound concentrations:100 nM and 1000 nM (sheet 'Lestaurtinib' of Supplementary Table 1),run:Lestaurtinib_02496_R2,Plate:MR013): 764 nM | potency estimated from few doses ([2]; compound concentrations:100 nM and 1000 nM (sheet 'Lestaurtinib' of Supplementary Table 1),run:Lestaurtinib_02496_R3,Plate:MR013): 887 nM | potency estimated from few doses ([2]; compound concentrations:100 nM and 1000 nM (sheet 'Lestaurtinib' of Supplementary Table 1),run:Lestaurtinib_02566_R1,Plate:MR014): 845 nM | potency estimated from few doses ([2]; compound concentrations:100 nM and 1000 nM (sheet 'Lestaurtinib' of Supplementary Table 1),run:Lestaurtinib_02566_R2,Plate:MR014): 581 nM | potency estimated from few doses ([2]; compound concentrations:100 nM and 1000 nM (sheet 'Lestaurtinib' of Supplementary Table 1),run:Lestaurtinib_02572_R3,Plate:MR015): 52 nM | potency estimated from few doses ([2]; compound concentrations:100 nM and 1000 nM (sheet 'Lestaurtinib' of Supplementary Table 1),run:Lestaurtinib_02577_R2,Plate:MR016): 582 nM | potency estimated from few doses ([2]; compound concentrations:100 nM and 1000 nM (sheet 'Lestaurtinib' of Supplementary Table 1),run:Lestaurtinib_02577_R3,Plate:MR016): 885 nM | potency estimated from few doses ([2]; compound concentrations:100 nM and 1000 nM (sheet 'Lestaurtinib' of Supplementary Table 1),run:Lestaurtinib_02584_R1,Plate:MR017): 680 nM | potency estimated from few doses ([2]; compound concentrations:100 nM and 1000 nM (sheet 'Lestaurtinib' of Supplementary Table 1),run:Lestaurtinib_02584_R2,Plate:MR017): 717 nM | potency estimated from few doses ([2]; compound concentrations:100 nM and 1000 nM (sheet 'Lestaurtinib' of Supplementary Table 1),run:Lestaurtinib_02584_R3,Plate:MR017): 641 nM | potency estimated from few doses ([2]; compound concentrations:100 nM and 1000 nM (sheet 'Lestaurtinib' of Supplementary Table 1),run:Lestaurtinib_02601_R1,Plate:MR018): 756 nM | potency estimated from few doses ([2]; compound concentrations:100 nM and 1000 nM (sheet 'Lestaurtinib' of Supplementary Table 1),run:Lestaurtinib_02601_R2,Plate:MR018): 146 nM | potency estimated from few doses [2, 3]: 562 nM | potency estimated from few doses [2, 4]: 154 nM | potency estimated from few doses [2, 5]: 507 nM | potency estimated from few doses [2, 6]: 208 nM | potency estimated from few doses [2, 7]: 627 nM | potency estimated from few doses [2, 8]: 536 nM | potency estimated from few doses [2, 9]: 708 nM | potency estimated from few doses ([2]; compound concentrations:100 nM and 1000 nM (sheet 'Lestaurtinib' of Supplementary Table 1),run:Lestaurtinib_02752_R2,Plate:MR025): 671 nM | potency estimated from few doses [2, 10]: 797 nM | potency estimated from few doses ([2]; compound concentrations:100 nM and 1000 nM (sheet 'Lestaurtinib' of Supplementary Table 1),run:Lestaurtinib_02765_R3,Plate:MR026): 836 nM | potency estimated from few doses [2, 11]: 806 nM | potency estimated from few doses [2, 12]: 130 nM | potency estimated from few doses [2, 13]: 142 nM | potency estimated from few doses [2, 14]: 785 nM | potency estimated from few doses ([2]; compound concentrations:100 nM and 1000 nM (sheet 'Lestaurtinib' of Supplementary Table 1),run:Lestaurtinib_02795_R1,Plate:MR022): 573 nM

— paper PMC11062922 (Nature Chemical Biology, 2023)
